From PubChem BioAssay
MEKK2 mut-MEK5: MEK5 binding signal on mutant MEKK2 PB1, primary screen, biochemical, multiplex bead flow cytometry, Alexa488-MEK5 | Alexa488-MEK5 binding to MEKK2 mutant | 0.35% of 290,000 active | percent response, % at 10 µM | AID 1530, 2009; in the data active = percent response above about 24%, passing the limit was not always enough
MEKK3 PB1 HTS: modulators of MEKK3-MEK5 PB1 binding, primary screen, biochemical, wildtype MEKK3, multiplex bead flow cytometry, Alexa488-MEK5; binding response (% of control), % at 10 µM; bead-based flow cytometry, Alexa488-MEK5 binding to MEKK3; actives lie on both sides; 0 = blocked by unlabeled MEK5, 100 = vehicle; 1.4% of 290,000 active; AID 1529, 2009;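 active = binding response more than 3 SD above or below the average of its plate-row segment, actives on both sides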;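 also: Alexa488 bead fluorescence after subtracting the streptavidin-only scavenger bead signal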
Target sequence (Q99759 whole entry, looked up): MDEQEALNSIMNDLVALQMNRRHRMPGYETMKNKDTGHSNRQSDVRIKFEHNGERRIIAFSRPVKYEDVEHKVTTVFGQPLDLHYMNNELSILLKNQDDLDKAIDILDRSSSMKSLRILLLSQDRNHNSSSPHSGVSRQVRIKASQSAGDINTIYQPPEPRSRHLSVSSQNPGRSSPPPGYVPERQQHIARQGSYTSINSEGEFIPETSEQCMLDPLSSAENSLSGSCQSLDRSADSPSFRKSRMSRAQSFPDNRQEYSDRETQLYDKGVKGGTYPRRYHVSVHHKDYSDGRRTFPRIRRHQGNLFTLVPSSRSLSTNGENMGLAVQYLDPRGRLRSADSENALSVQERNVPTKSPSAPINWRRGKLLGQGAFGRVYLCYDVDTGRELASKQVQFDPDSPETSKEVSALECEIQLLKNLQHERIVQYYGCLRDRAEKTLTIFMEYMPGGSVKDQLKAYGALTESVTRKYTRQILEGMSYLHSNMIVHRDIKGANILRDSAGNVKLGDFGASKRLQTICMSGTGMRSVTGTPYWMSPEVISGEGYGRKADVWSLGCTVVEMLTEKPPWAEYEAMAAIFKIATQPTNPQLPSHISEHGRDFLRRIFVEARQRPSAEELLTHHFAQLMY
MEKK2 WT-MEK5: modulators of MEK5 binding to wildtype MEKK2, primary screen, biochemical, multiplex bead flow cytometry, Alexa488-MEK5 | Mitogen-activated protein kinase kinase kinase 2 (Homo sapiens), Q9Y2U5 | Alexa488-MEK5 binding to MEKK2 WT; actives lie on both sides | binding response (% of control), % at 10 µM | 1.1% of 290,000 active; in the data active = binding response below about 67% or above about 130%
Beta2AR agonist: beta2AR agonists driving receptor internalization, primary screen, cell-based, FAP fluorogen, flow cytometry | Am2.2-beta2AR cells | AID 504454, 2011 | Beta-2 adrenergic receptor (Homo sapiens), P07550 | 0.43% of 340,000 active | response, % (concentration not given with the values);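 active = response above a set limit, near 3 SD of response in nonfluorescent compounds, cut at about 42% in these data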
GRK2 aptamer HTS: compounds blocking aptamer binding on GRK2 – biochemical, human GRK2, bead flow cytometry, HTS, primary screen; FAM-aptamer displacement from GRK2; inhibition of aptamer binding, % at 10 µM; 0.59% of 330,000 active; AID 488847, 2010;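 active = inhibition of aptamer binding above 40%, roughly 3 SD of noise, on plates passing a quality check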;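 also: median bead fluorescence of bound FAM aptamer so fluorescent compounds give negative values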
MEKK2wt confirm: modulators of MEK5 binding to wildtype MEKK2, confirmation, biochemical, single concentration, multiplex bead flow cytometry | shares compounds with MEKK3 PB1 HTS | Alexa488-MEK5 binding to MEKK2 WT; actives lie on both sides | binding response (% of control), % at 10 µM | 2.4% of 5,900 active; in the data active = binding response below about 16% or above about 210%; inactive = in between
MEKK2mut confirm: mutant MEKK2 PB1-MEK5 binding signal retest – biochemical, single concentration, multiplex bead flow cytometry, confirmation; shares compounds with MEKK3 PB1 HTS; Alexa488-MEK5 binding to MEKK2 mutant; percent response, % at 10 µM; 2% of 5,900 active; AID 1893, 2009; in the data active = percent response mostly above about 71%, no sharp cut-off; inactive = mostly below about 38%;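 also: higher means compound restores mutant binding toward wildtype level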
MEKK3-MEK5 inh: MEKK3 wild-type PB1 binding to MEK5, inhibitors, confirmation, biochemical, bead multiplex flow cytometry, single concentration, wildtype; binding response (% of control), % at 10 µM; 1.8% of 5,900 active; shares compounds with MEKK3 PB1 HTS; AID 1894, 2009; Alexa488-MEK5 binding to MEKK3; hits give low values;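 active = binding response below 72% of control, or above a set upper limit, though filed actives all read lower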;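 also: lower values mean stronger disruption of MEK5 binding to MEKK3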
GRK2 inh confirm: GRK2 aptamer-displacing inhibitors, retest, confirmation, biochemical, cherry pick 1, bead flow cytometry; shares compounds with GRK2 aptamer HTS; bead-bound GRK2, FAM-aptamer displacement; aptamer displacement, % at 10 µM; 4% of 2,000 active; AID 504451, 2011;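 active = aptamer displacement above 40%, near three times the noise of non-fluorescent compounds, on plates passing quality checks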;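 also: negative values mostly reflect intrinsic compound fluorescence rather than true enhancement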
Aptamer quench 1: counter-screen for GRK2 aptamer inhibitors: fluorescent aptamer quenchers | shares compounds with GRK2 aptamer HTS | Fluorescent RNA aptamer beads, quenching, flow cytometry; hits give high values | AID 504521 | fluorescence change (kMESF span), kMESF (no concentration beside the values) | 110 tested, under 10 active;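 active = compounds whose bead fluorescence drops by more than 37 kMESF across the dose range, marking them as dye quenchers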
Aptamer quench SP: quenches fluorescent RNA aptamer, GRK2 hit artifact | fluorescence response (% of DMSO), % at 10 µM | Carboxyfluorescein RNA aptamer on beads, flow cytometry quenching; hits give low values | shares compounds with GRK2 aptamer HTS | 2,000 tested, under 10 active;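 active = compounds that quench the bead-bound fluorescent RNA probe, cutting fluorescence to under half of the solvent control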;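 also: counterscreen run without GRK2 so only probe quenching by compound is measured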
B2AR ag CP1: beta2AR agonists via receptor internalization, confirmation, cell-based, FAP fluorogen, flow cytometry, single point, cherry pick 1; shares compounds with Beta2AR agonist; Am2.2-beta2AR cells, FAP surface receptor; hits give low values; percent response (surface receptor), % at 10 µM; 25% of 1,100 active; AID 540358, 2011;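 active = surface receptor percent response at or below 58%, roughly 3 SD from nonfluorescent compounds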
B2AR FAP counter: fluorescence artifact in beta-2AR agonist FAP counterscreen; shares compounds with Beta2AR agonist; Am2.2 cells, FAP fluorogen flow cytometry; hits give low values; calls only at 10 µM; 1,100 tested, under 10 active; AID 588765;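 active = percent response below a set limit in fluorescence channel 1 and below 50% in channel 8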
Hits are given with their value; i = inactive; nt = not tested or not shown; [ ] = remark or other dose. Hits are enriched below; roughly 2.9% of the tested compounds scored in any of these assays.

SMILES	MEKK2 mut-MEK5	MEKK3 PB1 HTS	MEKK2 WT-MEK5	Beta2AR agonist	GRK2 aptamer HTS	MEKK2wt confirm	MEKK2mut confirm	MEKK3-MEK5 inh	others
COCCNC(=O)CN1C(=O)C(C)N=C(c2ccccc2)c2cc(Cl)ccc21 (stereo not drawn)	i	i	i	i	i	nt	nt	nt
CC(N)Cc1c[nH]c2ccc(OCc3cccs3)cc12 (stereo not drawn)	i	i	140	i	i	i	i	i
CSc1ccc(C(=O)C2CCCN(Cc3cc4ccccc4[nH]3)C2)cc1 (stereo not drawn)	i	i	217	i	i	i	i	i
Clc1ccc(C2NCCc3[nH]cnc32)cc1 (stereo not drawn)	51	i	137	i	i	i	i	i
CC(C)CNC(=O)/C=C/C=C/CCCCCC/C=C/c1ccc2c(c1)OCO2	nt	nt	nt	i	i	nt	nt	nt
CC1=C2C(=O)C3C(CC=C4CC(O)CCC43C)C2CCC12OC1CC(C)CNC1C2C (stereo not drawn)	i	i	i	i	i	nt	nt	nt
CCCCn1c(C)c(C(=O)O)c2cc(OC)ccc21	i	81[inhibitor]	i	i	i	i	i	i
COc1ccc(C(CC(=O)N2CCC3(CC2)OCCO3)NS(=O)(=O)c2ccc(OC)cc2)cc1 (stereo not drawn)	i	i	i	i	i	nt	nt	nt
COC(=O)C1=C(c2ccc(Cl)c(C(F)(F)F)c2)C[C@@H]2CC[C@H]1N2C(=O)NCCOc1ccccc1	nt	nt	nt	i	i	nt	nt	nt
COc1cccc(CNCCc2c[nH]c3ccccc23)c1OC	i	i	147	i	i	i	i	i
OC[C@@H](O)CCl	i	i	i	nt	i	nt	nt	nt
Cc1ccc(C(=O)N[C@@H](C)CN2C3=NC[C@H](Cc4ccccc4)N3C[C@H]2Cc2ccc(O)cc2)cc1Br	31	i	168	nt	i	i	i	i
Cc1ccccc1NC(=O)NCCN1CC1	i	i	144	i	i	i	i	i
CCOC(=O)c1c(/N=C/c2c(O)n(-c3ccccc3F)c(=S)[nH]c2=O)sc2c1CCCC2	i	i	64[inhibitor]	i	54	i	i	i	GRK2 inh confirm=i;Aptamer quench SP=i
Cc1cc(N2CCCCC2)ccc1C=C1C(=O)N(C)C(=S)N(C)C1=O	i	i	29[inhibitor]	i	i	i	i	i
O=C1NC(=O)N(Cc2ccccc2)C(=O)/C1=C/N1CCCc2ccccc21	i	140	i	i	i	i	i	i
CCCC1CCCCC12C(=O)NC(=O)NC2=O (stereo not drawn)	nt	nt	nt	i	nt	nt	nt	nt
CN1C[C@H](CO)C[C@@H]2c3cccc4[nH]cc(c34)C[C@H]21	i	i	i	i	i	nt	nt	nt
CCOc1cc2c(cc1OCC)-n1cccc1C(c1ccc(C(C)C)cc1)NC2 (stereo not drawn)	i	i	141	i	i	i	i	i
c1ccc(-c2[nH]c[n+](CC3CO3)c2-c2ccccc2)cc1 (stereo not drawn)	i	i	152	nt	i	i	i	i
CNCC(O)c1cccc(OC(=O)c2ccccc2C)c1 (stereo not drawn)	nt	nt	nt	i	i	nt	nt	nt
CCN(C(=O)COC(=O)Cc1ccccc1)c1c(N)n(Cc2ccccc2)c(=O)[nH]c1=O	nt	nt	nt	i	i	nt	nt	nt
OCC(Br)CBr (stereo not drawn)	nt	nt	nt	i	i	nt	nt	nt
CN1C(=O)/C(=C\c2ccc(N3CCCCCC3)cc2)C(=O)NC1=S	i	i	i	i	i	nt	nt	nt
COC(=O)C1=C(c2cccc(C#N)c2)C[C@@H]2CC[C@H]1N2C(=O)NCCOc1ccccc1Cl	nt	nt	nt	i	i	nt	nt	nt
SMILES	MEKK2 mut-MEK5	MEKK3 PB1 HTS	MEKK2 WT-MEK5	Beta2AR agonist	GRK2 aptamer HTS	MEKK2wt confirm	MEKK2mut confirm	MEKK3-MEK5 inh	others
Cc1nc2c(=O)n(C)c(=O)nc-2n(C)n1	i	i	i	64	41	nt	nt	nt	GRK2 inh confirm=63;Aptamer quench 1=i;Aptamer quench SP=i
CNCCC(Oc1ccc(C(F)(F)F)cc1)c1ccccc1 (stereo not drawn)	i	i	139	i	i	i	i	i	B2AR ag CP1=i;B2AR FAP counter=i
CC12CC(=O)C3C(CCC4CC=CCC43C)C1CCC2=O (stereo not drawn)	nt	nt	nt	i	nt	nt	nt	nt
CNCC(O)c1cc(OCc2ccccc2)c(OCc2ccccc2)cc1F (stereo not drawn)	i	i	138	i	i	i	i	i
Cc1cc(OCCN2CC2)c2ccccc2n1	i	i	141	nt	i	i	i	i
c1ccc(CN2CCN(Cc3ccc4ccccc4c3)CC2)cc1	i	i	i	i	i	nt	nt	nt
N#CC[N+]1(CCCNP2(=O)C=C(c3ccccc3)OC(c3ccccc3)=C2)CCOCC1	i	i	i	i	i	nt	nt	nt
O=c1[nH]c(=O)n(Cc2ccco2)c(O)c1C=NC1CCN(Cc2ccccc2)CC1	i	i	i	i	i	nt	nt	nt
O=C1NC(=S)NC(=O)C1Cc1ccccc1O	nt	nt	nt	i	nt	nt	nt	nt
Cc1ccc(Cl)cc1N1CCN(CCN)CC1	40	i	139	i	i	i	i	i
COc1ccc2c(c1)c(C(=O)O)c(C)n2CC(C)C	i	i	i	i	i	nt	nt	nt
